# The entries come from a sample that favours hits as a whole.
# Pf Dd2 growth = Plasmodium falciparum Dd2 growth inhibition; P. falciparum Dd2 growth, SYBR Green, 72 h; Potency, µM (top dose mostly 28.9 µM), without a hit: at the highest dose activity, negative = inhibition, actives largely listed as inhibitors; 4.3% of 120,000 active; AID 1347417; active means well fitted inhibition curve with a large enough effect;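 further: plate controls were DMSO vehicle for no effect and reference drug for full effect; nearly all actives have a fitted effect of over 65% in size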
#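 Readout: SYBR Green fluorescence, 485 nm excitation, 535 nm emission, after ~16 h lysis at 37C. Before that, Dd2-infected red cells (2.5% hematocrit) grew 72 h with compound, 29 uM top final concentration.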
# Starred values were filed as active, the others as inactive; i = inactive; [ ] = another dose, or the depositor's remark. Potency means the concentration at half of the fitted maximal effect.
SMILES,Pf Dd2 growth
C=CCn1cc2c3c(cccc31)[C@H](CC(C)C)N[C@H](C(=O)NCc1ccccc1)C2,7.1µM*
O=C1CCN(C(=O)Cc2ccccc2)CCCC(CO)CCN1 (stereo not given),4%
CN1C(=O)c2ccccc2Sc2ccc(NC(=O)c3ccccc3F)cc21,-4%
Cc1ccc(C(=O)NC2CCN(c3ccc(F)cc3)C2=O)s1 (stereo not given),-18%
NCC(=O)N1CCC2(CC1)CN(C(=O)Cc1cccc(Cl)c1)CCO2,10%
CN(C)c1ccc(Nc2nc3ccccc3n3nnnc23)cc1,7.9µM*
CC(NC(=O)C1CCN(C(=O)c2ncn3c2COC(c2ccc(Cl)cc2)C3)CC1)c1ccccc1 (stereo not given),-16%
COCCCNc1nc2c(-c3ccccc3)nnn2c2ccccc12,7.9µM*
COc1ccc(CN2C(=O)[C@@H]3C[C@@H](O)CN3C3(CN(Cc4cccs4)C3)C2=O)cc1,i
Cc1cc(C)cc(OCC(=O)Nc2ccc(-c3nc4ncccc4o3)cc2C)c1,-23%
COc1ccc(OC)c(-c2nc(CN3CCCC(C(C)(C)O)C3)c(C)o2)c1 (stereo not given),i
COCc1cc(=O)n(CC(=O)Nc2ccc(F)c(Cl)c2)c(N2CCOCC2)n1,i
O=C1NC2(CCN(Cc3ccccc3)C2)Oc2ccccc21 (stereo not given),i
N#Cc1ccc(CN2CCCCCNC(=O)[C@@H]3CCC[C@@H]32)cc1,-20%
CCCNC(=O)N(C1CCOCC1)C1CCN(S(=O)(=O)c2ccccc2CC)CC1,-22%
COc1ccc(-n2nc(C3CCCN(CCC(C)C)C3)[nH]c2=O)cc1 (stereo not given),i
COc1cccc(NC(=O)Cn2c(=O)n(Cc3ccc(C(=O)NCc4ccc(C)cc4)cc3)c(=O)c3ccccc32)c1,-25%
CC(C)c1nnc(C2CN(C(=O)C3CCCC3)CC23CCOCC3)o1 (stereo not given),22%
O=C(CCc1nnn2c1CN(C(=O)c1ccc(F)cc1)CC2)NC1CC1,-11%
Cc1ccc(NC(=O)CN2C(=O)COc3ccc(S(=O)(=O)N4CCCCC4)cc32)cc1Cl,6%
COc1cccc(CN2C(=O)OC3(CCN(Cc4ccncc4)CC3)C2(C)c2cccnc2)c1 (stereo not given),-9%
CC(=O)NCC12CCCC=C1N(C)C(=O)CC2 (stereo not given),i
Cc1ccsc1C(=O)N1CCC2(CC1)NC(=O)N(c1ccccc1)N2,43%
O[C@@H]1CCN(Cc2nc(C3(O)CCN(Cc4ccccc4F)CC3)cs2)C1,-17%[44.1 µM]
CC(C)(C)C(=O)N1CC[C@@H](CC(=O)O)[C@@H](CCN2CCN(c3ccc(F)cc3)CC2)C1,-19%[44.1 µM]
SMILES,Pf Dd2 growth
CN(c1ncccc1CNC(=O)CN1CCCC1=O)C1CCCCC1,-4%
CN(C)C[C@@H]1CN(C)C[C@H]1N,i
O=C(NCC1Cn2cccc2CN1Cc1ccccc1)c1ccncc1 (stereo not given),-28%
CCCNC(=O)Cc1csc2nc(C)c(-c3cc(C)n(-c4cccc(C)c4C)n3)c(=O)n12,i
O=C1NCCN1C1CCN(Cc2ccccc2)CC1,-4%[44.1 µM]
Cc1ccc(CN(Cc2ccco2)C(=O)COc2ccc(Cl)cc2Cl)cc1,-23%
O=C([C@@H]1C[C@H](Oc2ccccc2)CN1C(=O)C1(c2ccccc2)CC1)N1CCCC1,1.8µM*
COCCC(=O)N[C@H]1CC[C@]2(C)CCC([C@H](C)C(=O)NCc3ccc(F)cc3)[C@H](O)[C@H]2[C@@H]1C (stereo not given in full),i
O=C(NC1CC1)c1cc2cccnn2n1,i
COc1ccc(OCC2c3cc(OC)c(OC)cc3CCN2C(=O)COc2ccc(Cl)cc2Cl)cc1 (stereo not given),10µM*
Cc1noc(-c2ccn3c(CNC(=O)c4nccc5ccccc45)nnc3c2)n1,-30%
O=C(Nc1cc(Cl)cc(Cl)c1)N1CCCC1c1nncn1C1CCCC1 (stereo not given),11µM*
Cc1ccc2nc(N(Cc3cccnc3)C(=O)C3COc4ccccc4O3)sc2c1 (stereo not given),6%
CC(=O)C1=C(c2ccc(C)cc2)N(C(C)=O)n2c(nnc2-c2ccccc2)S1,7.9µM*
NC(=O)[C@H](Cc1ccc(O)cc1)NC(=O)C1=C[C@@H](NC(=O)c2cnccn2)[C@@H](O)[C@H](O)C1,1%
COCCNC(=O)C(=O)Nc1ccc2nc3n(c(=O)c2c1)CCCCC3,-17%
COc1ccc(OCC(=O)N(Cc2cccs2)c2ccc(OC)cc2)cc1,-20%
COc1ccccc1NC(=O)Cn1nc2c(cc1=O)CCCC2,-12%
COCc1cc(CC2(NCc3ccccc3F)COC2)no1,24%[44.1 µM]
Cc1cc(=O)n(CC(=O)Nc2ccc(C)c(C)c2)c(N(C)Cc2ccccc2)n1,i
COc1ccc(C(=O)N2CCCCCCNC(=O)[C@@H]3CCCC[C@@H]32)c(OC)n1,-13%
O=C([C@H]1C[C@@H](F)CN1C(=O)c1ccc(C(F)(F)F)cc1)N1CCOCC1,i
CCn1ncc(N2CCC(NC(=O)Cc3ccc(F)cc3)CC2)cc1=O,i
CCNC(=O)Cn1c(-c2cccs2)cc2ccccc21,10%
O=C(NCCN1CCCCC1)c1ccc(Cn2c(SCc3ccc(F)cc3)nc3cccnc32)cc1,7.1µM*
SMILES,Pf Dd2 growth
CC(C)CCNC(=O)Cn1nc(N2CCN(c3ccccc3)CC2)ccc1=O,4%
O=C(Cc1ccc(Cl)cc1)N1CCC2(CC1)CN(C1CCC1)CC2CO (stereo not given),8.9µM*
CS(=O)(=O)c1ccc(CNC[C@H]2Cn3ccnc3CO2)cc1,9%[44.1 µM]
CCN(CC)CCCNC(=O)Cn1ncc2c3ccccc3n(Cc3ccccc3)c2c1=O,-22%
O=C1NC2(CCCN(Cc3ccc(OC(F)(F)F)cc3)C2)COc2ccccc21 (stereo not given),i
CCC(c1cccs1)N1C(=O)[C@H]2CN(Cc3cccnc3)C[C@H]2C1=O (stereo not given in full),87%
CN(Cc1cccnc1)c1nc2c(c(=O)[nH]1)CCN(Cc1ccc(F)cc1Cl)CC2,2.8µM*
COc1ccc(-c2ccc3ncc(Nc4ccc5c(c4)OCCO5)n3n2)cc1OC,i
COc1ccc(-n2nc(C3CCCN(C(=O)c4ccc(C)cc4)C3)[nH]c2=O)cc1 (stereo not given),i
Cc1cccc(S(=O)(=O)c2cn(C)c3cc(N4CCCCCC4)c(F)cc3c2=O)c1,i
COC(=O)C1=CN(CC(=O)NCc2ccccc2F)S(=O)(=O)N=C1C,47%
O=C(CCn1nnc2ccccc21)N1CCOCC(O)(CN2CCCC2)C1 (stereo not given),0%
O=C(COc1ccccc1)N(Cc1cccnc1)c1nc2c(F)cc(F)cc2s1,-8%
O=C(c1ccsc1)N1CC[C@@H]2COCCN(Cc3ccccc3)[C@@H]2C1,-7%
CCc1ncc(C(=O)NC(c2ccc(C)cc2)c2cccs2)cn1 (stereo not given),10µM*
COCCN1C(=O)c2ccccc2C(C(=O)Nc2nc(C(=O)OC)c(C(C)C)s2)C12CCCC2 (stereo not given),11µM*
CCn1cc(S(=O)(=O)N2CCC(c3noc(-c4ccccc4)n3)C2)cn1 (stereo not given),47%[5.79 µM]
CCCNC(=O)N(C1CCOCC1)C1CCN(C(=O)c2ccc(OC)nc2OC)CC1,i
O=C(O)c1ccc2c(c1)N(Cc1ccc(F)cc1Cl)C(=O)c1ccccc1S2,i
